ALDH1A1 block: ALDH1A1 (human) enzyme inhibition; Purified ALDH1A1, NADH fluorescence, propionaldehyde substrate; Potency, µM (highest dose often 75.3 µM), for inactives: at the top dose activity, negative = inhibition, actives largely listed as inhibitors; 7.3% of 220,000 active; AID 1030;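 note: potency is the fitted concentration of half-maximal effect; plate controls were no enzyme wells and a reference inhibitor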
IMPase cell inh: cell-permeable inhibitors of inositol monophosphatase (IMPase); 120,000 tested, under 10 active; inhibition (IP1 accumulation), % at 46.1 µM; CHO-M1 cells, IP1 accumulation, HTRF TR-FRET ratio; P97697; active = well fitted curve in the direction sought with a large enough effect in the signal ratio, not every such curve was filed as active; inconclusive = small, poorly fitted or top-dose-only effect, or a change in a side signal; inactive = no such curve, though single readings can be large or run the other way; the % refers to the signal ratio;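 note: cells stimulated with carbachol in lithium chloride buffer; plate controls were DMSO basal wells for no effect and reference inhibitor wells for full effect; higher means more IMPase inhibition seen as more IP1 and lower FRET ratio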
Target sequence (P97697 whole entry, looked up): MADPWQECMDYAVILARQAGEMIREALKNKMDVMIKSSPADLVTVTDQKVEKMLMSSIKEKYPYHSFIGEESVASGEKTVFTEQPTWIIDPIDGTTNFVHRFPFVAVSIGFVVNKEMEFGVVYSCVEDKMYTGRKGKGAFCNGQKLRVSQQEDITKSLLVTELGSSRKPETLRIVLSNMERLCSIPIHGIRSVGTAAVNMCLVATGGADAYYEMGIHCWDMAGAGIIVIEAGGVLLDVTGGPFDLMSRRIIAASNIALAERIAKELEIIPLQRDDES
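Seeded CHO-M1 cells were dosed with compound at up to 46 uM, stimulated with carbachol for 30 min, then lysed in IP-One detection reagents. Higher IP1 lowers the TR-FRET signal.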
PNC inhibitor: perinucleolar compartment assembly inhibition; PC3M PTB-GFP, PNC prevalence imaging, 16 h; active compounds read low; activity change (PNC), negative = inhibition, % at 10 µM; 3.1% of 140,000 active; AID 2417;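 active = readout at or below -70, meaning at least 70% loss of cells showing the perinucleolar compartment, a nuclear body marking cancer cells; inconclusive = readout between -30 and a set limit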;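 note: plate controls were DMSO wells for no effect and camptothecin positive control wells for full effect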
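PC3M cells stably expressing PTB-GFP, 750–1000 cells/well, treated 16 h at 37 °C with compound (23 nl of library stock), in duplicate. After paraformaldehyde fixation and Hoechst stain, imaged at 20x; PNC prevalence scored by image analysis.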
HPGD inh: inhibitors of human 15-hydroxyprostaglandin dehydrogenase (HPGD). P15428. purified HPGD, NADH fluorescence kinetic, PGE2 substrate. Potency, µM, inactives show top-dose activity change, negative = inhibition, most hits filed as inhibitors. 4.3% of 150,000 active. AID 894; note: potency is the fitted concentration of half-maximal effect
Target sequence (P15428 whole entry, looked up): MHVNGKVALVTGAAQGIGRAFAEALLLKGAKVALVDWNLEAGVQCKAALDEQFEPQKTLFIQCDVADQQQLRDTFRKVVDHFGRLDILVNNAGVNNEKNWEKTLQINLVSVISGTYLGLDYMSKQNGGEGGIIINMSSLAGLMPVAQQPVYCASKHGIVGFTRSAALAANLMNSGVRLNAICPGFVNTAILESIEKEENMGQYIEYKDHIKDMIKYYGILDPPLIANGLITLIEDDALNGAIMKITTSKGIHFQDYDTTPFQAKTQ
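NADH formation kinetics: reaction with 30 uM PGE2 and 1 mM NAD+ (final), 20 nM enzyme, Tris-HCl pH 8 with Tween 20, after 15 min compound preincubation at room temperature. Fluorescence change, last versus first of five reads.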
IMPase Li inh: cell-permeable IMPase inhibitors with lithium potentiation; CHO-M1 cells, IP1 TR-FRET (IP-One), carbachol + lithium; Potency, µM (series often up to 59.4 µM), without a hit: at the highest dose activity, negative = IMPase inhibition, actives largely listed as inhibitors; 0.35% of 210,000 active; AID 1457; active = well fitted inhibition curve with a large enough effect; inconclusive = small, poorly fitted or top-dose-only effect; inactive = no such curve, though single readings can be large or run the other way;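 note: IP1 builds up when IMPase is blocked and the TR-FRET signal falls; potency is the fitted concentration of half-maximal effect; plate controls were basal vehicle for no effect and high inhibitor control for full effect; nearly all actives have a fitted effect of over 50% in size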
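Readout is a homogeneous TR-FRET IP1 immunoassay (Ex 320, Em 665 and 620), where raised cytosolic IP1 lowers signal. Cells were CHO-M1 treated 30 min at 37C with test compounds plus a little lithium; AC50 values came from Hill-equation fitting.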
* hit, by the source's call; ? = inconclusive; / = no result given; [ ] = another dose, or the depositor's remark. Most compounds without a hit are left out; they make up all but 11% or so of the library. Unless noted, calls come from the whole dose curve; as a rule, active = well fitted inhibition curve with a large enough effect (not every such curve was filed as active); inconclusive = small, poorly fitted or top-dose-only effect, or another doubt; inactive = no such curve, though single readings can be large or run the other way. Unless noted, % is set by controls: 0 for no effect and ±100 for the full control effect.

SMILES | ALDH1A1 block | IMPase cell inh | PNC inhibitor | HPGD inh | IMPase Li inh
CCN(CC)S(=O)(=O)c1ccc(-c2nnc(SCC(=O)Nc3nc(C)cs3)o2)cc1 | -5% | 2 | -106* | -8% | -9%[38.3 µM]
CCOC(=O)c1c(C)[nH]sc1=S | ? | ? | 35 | ? | 14µM*
O=C(OCC(=O)c1c[nH]c2ccccc12)c1ccc([N+](=O)[O-])s1 | 0.71µM* | / | / | / | 18%
Cc1ccc2nsnc2c1S(=O)(=O)N1CCOCC1 | ? | -3 | 30 | -19% | 11%[38.3 µM]
CCOc1ccc(-n2c(C)c(C(C)=O)c(C(C)=O)c2C)cc1 | 22µM* | 14[0.0738 µM] | ? | -10% | 0%
Cc1cccc(Nc2ccccc2)c1 | 12% | -3 | ? | -13% | 9%[38.3 µM]
COc1ccc(OC)c(C2C(C(=O)c3cc4ccccc4o3)=C(O)C(=O)N2c2cc(C)on2)c1 (configuration not stated) | ? | ? | ? | -11% | 11µM*
CCCN(CCC)c1ccc(C2N=C(N)Nc3nc4ccccc4n32)cc1 (configuration not stated) | / | -6 | / | / | /
CC(/C=N/NC(=S)Nc1cccc(S(=O)(=O)N(C)C)c1)c1ccccc1 (configuration not stated) | 7.9µM* | / | 22 | 35µM* | -2%
COc1ccc(CNC(=O)CCSCc2ccccc2C)cc1 | 4µM* | / | / | / | -8%
Cc1ccccc1OCC1Cn2c(nc3c2c(=O)[nH]c(=O)n3C)O1 (configuration not stated) | -19% | -7 | 22 | -5% | -5%[38.3 µM]
O=C1CC(C(=O)O)S/C(=N\N=C\c2ccc(Br)cc2)N1 (configuration not stated) | -3% | / | / | / | /
O=S(=O)(Nc1cccc(Cl)c1)c1ccc2oc(=S)[nH]c2c1 | 1µM* | / | / | / | -7%
CCCC(=O)N1CCCC(c2nc(-c3cccc(OC)c3)no2)C1 (configuration not stated) | 6% | / | / | / | 3%
CCN(C(C)=O)c1ccc(Oc2nc(OC)cc(OC)n2)cc1 | -6% | / | / | / | 2%
C/C(N)=C(/C#N)C(=O)CSc1nc(C2CCCCC2)n(-c2ccccc2)n1 | 32µM* | 3 | 6 | -14% | 3%[38.3 µM]
Fc1ccc(SCCc2ccncc2)cc1 | -4% | -4 | 71 | -18% | 0%[38.3 µM]
COC(=O)c1ccccc1C[C@]1(C(=O)OC)C=C[C@H](C)[C@@H](c2ccccc2)N1C(=O)C(F)(F)F | 10% | / | / | -13% | 10%
CC1(C)Cc2c(sc(NC(=O)c3ccccc3)c2C(=O)O)CO1 | 22µM* | / | / | / | -2%
COCCNC(=O)c1ccc(C(=O)C(=O)c2ccccc2)cc1 | -13% | / | 24 | 14µM* | -1%
CNC(=S)N/N=C(\C)c1ccc2c(c1)OCCO2 | 2.8µM* | / | 18 | -11% | 3%
CCOC(=O)C1=C(c2ccccc2)N=C2SCC(=O)N2C1c1ccc2c(c1)OCO2 (configuration not stated) | 13µM* | -3 | ? | -18% | 27%[38.3 µM]
Cc1nc2sc(-c3ccccc3)cc2c(=O)n1/N=C/N(C)C | ? | / | / | / | 2%
Cc1cc(OCCN2CCCC2)ccc1[N+](=O)[O-] | 4% | / | -25 | -7% | 4%
O=C1C2C3c4ccccc4C(c4ccccc43)C2C(=O)N1Cc1ccco1 (configuration not stated) | -6% | 10 | -6 | / | /
SMILES | ALDH1A1 block | IMPase cell inh | PNC inhibitor | HPGD inh | IMPase Li inh
CSc1ccccc1C(=O)NCc1ccc2c(c1)OCO2 | 13% | 7 | 46 | 0.5µM* | 42%[38.3 µM]
COc1cc(C(=O)NCc2ccc3[nH]c(C)cc3c2)cc(OC)c1OC | 2% | / | / | / | -2%
O=C(NCc1n[nH]c(=S)n1-c1ccc(Br)cc1)c1ccc(S(=O)(=O)N2CCCC2)cc1 | ? | / | / | / | 3%
O=C(CN1C(=O)c2cccc3cccc(c23)C1=O)N1CCN(c2ccccn2)CC1 | 12% | / | -104* | -2% | -4%
O=C(Nc1ccccc1C(=O)NCc1ccco1)c1ccccc1 | -8% | 15 | ? | -12% | 20%[38.3 µM]
O=c1c2c3nc4ccccc4nc3n(/N=C/c3ccco3)c2ncn1CCC1=CCCCC1 | 25µM* | 5 | ? | -16% | -19%[38.3 µM]
COc1ccc(NC(=O)C2CCC(N3C(=O)C4C5C=CC(C5)C4C3=O)CC2)cc1 (configuration not stated) | 7.9µM* | 8 | 10 | -2% | 28%[38.3 µM]
CCC(c1nnnn1Cc1cccs1)N1CCN(C(=O)c2ccco2)CC1 (configuration not stated) | ? | / | / | / | 11%
Cc1nc2sc3c(c2c(=O)o1)CC(C)(C)OC3 | ? | -10 | ? | -8% | 13%[38.3 µM]
CN(C)c1cccc(NC(=O)CCc2ccccc2)c1 | ? | 3 | 12 | -23% | 22%[38.3 µM]
O=C(NCC(=O)N(Cc1cccs1)C(C(=O)NC1CCCC1)c1ccncc1)c1ccco1 (configuration not stated) | 7.9µM* | -1 | ? | -12% | 28%[38.3 µM]
COc1ccc(NS(=O)(=O)c2ccc3nc(COc4ccc(C#N)cc4)[nH]c3c2)cc1 | ? | / | ? | -24% | 6%
CC(C)C[C@H](NC(=O)[C@H](CCC(N)=O)NC(=O)[C@H](CCCCN)NC(=O)[C@H](CCC(N)=O)NC(=O)[C@@H](N)CCC(=O)O)C(=O)N[C@@H](CCC(N)=O)C(=O)O | 6% | / | / | / | 2%
CCCCN(C(=O)CSc1nncn1-c1ccccc1OC)c1c(N)n(Cc2ccccc2)c(=O)[nH]c1=O | 2.2µM* | / | / | / | 1%
Cc1cc(C)c(S(=O)(=O)c2ccccc2C)c(OCC(C)(C)C)n1 | 13µM* | 13 | ? | -14% | 11%[38.3 µM]
Cc1cccc(C(=O)O/N=C(\c2ccccc2)c2cccnc2)c1 | 16µM* | / | -3 | -21% | 3%
CSc1ccccc1NC(=O)c1ccc(Cl)s1 | ? | 3 | 8 | 20µM* | 38%[38.3 µM]
Cc1cccc(C)c1-n1c(C)nn(CC#N)c1=O | 3% | / | / | / | 1%
C=CCN(c1ccc(C(=O)Nc2ccc(NC(C)=O)cc2)cc1)S(C)(=O)=O | 3% | / | / | / | -3%
Cc1ccnc(NC(=S)NC(=O)c2cncc(Br)c2)c1 | -4% | / | -100* | -8% | 7%
C=CCNC(=O)c1onc(CSc2ccccc2)c1C(=O)O | 1% | -1 | 44 | -16% | -15%[38.3 µM]
CCN1CCN(CCOc2ccccc2-c2ccccc2)CC1 | ? | / | / | / | 14%
COc1ccc(OC)c(S(=O)(=O)Nc2ccc(O)c3ccccc23)c1 | 3.5µM* | 14 | ? | 3.2µM* | 36%
CCOc1ccc(S(=O)(=O)Nc2ccccc2C(=O)Nc2ccccc2N2CCOCC2)cc1 | 28µM* | -5 | ? | -14% | 13%

High-throughput results as filed in PubChem BioAssay.
